According to PubChem BioAssay (NCI):
About 83,000 compounds went through this panel and 20% of them were active in at least one assay; those are over-represented in the sample as a whole.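 How to read the values: 0–100, growth inhibition (40 = 60% inhibited); 0, no net growth; -100 to 0, cell death (-40 = 40% of starting cells died; -100 = all dead).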 Activity calls are given as the source filed them. Rule for the calls: active = growth percent below 10; inactive = the rest.

These molecules were tested on HS 578T breast (assay: NCI-60 one-dose screen, 48 h (100 = growth as untreated, 0 = no growth, -100 = all killed)). Settings: 10 µM unless noted.

| SMILES | growth |
| --- | --- |
| S=c1[nH]nc2ccccn12 | 98.5% (inactive) |
| N#CC1C(=N)Cc2ccccc2-c2ccccc21 (stereo not drawn) | 36.5% (inactive) |
| COc1c(N)c2c(c([N+](=O)[O-])c1OC)C(=O)OC2 | 109% (inactive) |
| CC(=O)O[C@H]1CC[C@@]2(C)C(=CC[C@@H]3[C@@H]2CC[C@]2(C)C(=O)N(O)C(=O)C[C@@H]32)C1 | 106% (inactive) |
| C/C(=N\NC(=O)C(C)SC(C)C(=O)N/N=C(\C)c1cccnc1)c1cccnc1 (stereo not drawn) | 101% (inactive) |
| Cc1cc(Nc2ccc(F)cc2)nc(N2CCN(c3ccnc4cc(Cl)ccc34)CC2)n1 | 39.3% (inactive) |
| COC(=O)[C@@H]1[C@H]2C[C@H]3c4[nH]c5cc(OC)ccc5c4CCN3C[C@@H]2C[C@H](OC(=O)/C=C/c2ccnc(OC)c2)[C@H]1OC | 90.9% (inactive) |
| Fc1cccc(-c2[nH]nc3nc(Nc4cccnc4)sc23)c1 | 69.4% (inactive) |
| O=C(c1ccccc1)C(CN1CCOCC1)c1ccccc1 (stereo not drawn) | 59.8% (inactive) |
| CCOc1ccc(NC(=O)c2ccccc2-c2ccccc2C(=O)O)cc1 | 103% (inactive) |
| Cc1ccc(Nc2c(C(N)=O)cnc3ccc(S(=O)(=O)Nc4cc(C)on4)cc23)cc1 | 104% (inactive) |
| Cn1cc(-c2csc(-c3cn(C(=O)OC(C)(C)C)c4ccc(Br)cc34)n2)c2cccnc21 | 94.7% (inactive) |
| CC1=CC(=O)N(c2cccc3c(N4C(=O)C=C(C)C4=O)cccc23)C1=O | 110% (inactive) |
| Cn1cc(-c2nc(-c3cn(C)c4ncccc34)cs2)c2ccccc21 | 81% (inactive) |
| O=C(/C=C/c1cccc(O)c1)c1ccccc1O | 86.9% (inactive) |
| Cc1cc(C)nc(NC(N)=NCCc2ccccc2)n1 | 45.3% (inactive) |
| O=C(N/N=C\c1ccccc1O)C1CC1 | 115% (inactive) |
| CC(C)=CCC/C(C)=C/CC/C(C)=C/CC/C(C)=C/CSC[C@H](NC(=O)CCCCCN1CCN(C)CC1)C(=O)NC1CCCCC1 | 95.7% (inactive) |
| Oc1cccc2oc(=S)[nH]c12 | 109% (inactive) |

| SMILES | growth |
| --- | --- |
| COc1ccc(C(=O)c2cc(OC)c(OC)c(OC)c2)cc1/C=C/C(=O)c1cc(OC)c(OC)c(OC)c1 | 82.4% (inactive) |
| Clc1ccc2[nH]cc(-c3nc(-c4c[nH]c5ncccc45)cs3)c2c1 | 75.7% (inactive) |
| O=C(NC1=CC(=O)c2ccccc2C1=O)c1ccccc1 | 25.3% (inactive) |
| COc1ccc2[nH]cc(-c3nc(-c4c[nH]c5ncccc45)cs3)c2c1 | 57.5% (inactive) |
| C#Cc1cc2c(N)c(C(=O)c3cc(OC)c(OC)c(OC)c3)[nH]c2cc1OC | 1.91% (active) |
| COc1cc2[nH]c(C(=O)c3cc(OC)c(OC)c(OC)c3)c(N)c2cc1C#CCO | 19.8% (inactive) |
| Cn1c2c(c3ccc(Cl)cc31)-n1cccc1C2=O | 104% (inactive) |
| Cn1cc(-c2nc(-c3cn(C)c4ncccc34)cs2)c2cc(F)ccc21 | 76.4% (inactive) |
| Oc1ccccc1/C=N\NC(=S)Nc1ccc(F)cc1 | 32.5% (inactive) |
| CC1c2ccccc2N(S(=O)(=O)c2ccccc2)C1C (stereo not drawn) | 92.7% (inactive) |
| CC(C)=CCC/C(C)=C/CC/C(C)=C/CSC[C@H](NC(=O)CCCCCN1CCN(C)CC1)C(=O)NC1CCCCCC1 | 76.2% (inactive) |
| O=[N+]([O-])c1ccc(/C=N\Nc2ccccc2)cc1 | 63.1% (inactive) |
| C(=C\c1c[nH]c2ccccc12)/c1ccc2ccccc2n1 | 107% (inactive) |
| Cn1cc(-c2csc(-c3c[nH]c4ccc(F)cc34)n2)c2cccnc21 | 76.1% (inactive) |
| Nc1c(Cl)cc(N=Nc2ccccc2)cc1Cl | 94.8% (inactive) |
| CC(=O)O[C@H]1CC[C@@]2(C)[C@@H](CC[C@@H]3[C@@H]2CC(=O)[C@@]2(C)[C@H]3C[C@@H](C3CCCC3=O)[C@@H]2C(C)=O)C1 (stereo partly drawn) | 108% (inactive) |
| CC(=O)Oc1ccccc1C(=O)/C=C/c1cccc([N+](=O)[O-])c1 | 71.2% (inactive) |
| O=C(O)c1cccc2c1C(=O)N(c1ccc3c(c1)Cc1ccccc1-3)C2=O | 112% (inactive) |
| Brc1ccc2[nH]cc(-c3nc(-c4c[nH]c5ncccc45)cs3)c2c1 | 71.8% (inactive) |
